Our source for the inhibition values is PubChem BioAssay AID588501 (NMMLSC, 2011).

Among all 360,000 compounds or so, about 420 (0.12%) were called active. The entries come from a sample that favours actives as a whole. A number with no mark means an inactive call. Rule as the data show it: active = inhibition above about 30%; inconclusive = no clear call, values can overlap the other calls; inactive = below that.

This assay deals with Lethal factor (Bacillus anthracis) (UniProt P15917). Description: Bacillus anthracis LF protease inhibitors, primary screen, biochemical, multiplex microsphere, MLPCN library (AID 588501). Also: plate controls were buffer without enzyme for full effect and enzyme alone for no effect. To be noted: multiplex microsphere protease cleavage assay, at 10 µM, active compounds read high.
Lethal factor (Bacillus anthracis), sequence (P15917 whole entry, looked up): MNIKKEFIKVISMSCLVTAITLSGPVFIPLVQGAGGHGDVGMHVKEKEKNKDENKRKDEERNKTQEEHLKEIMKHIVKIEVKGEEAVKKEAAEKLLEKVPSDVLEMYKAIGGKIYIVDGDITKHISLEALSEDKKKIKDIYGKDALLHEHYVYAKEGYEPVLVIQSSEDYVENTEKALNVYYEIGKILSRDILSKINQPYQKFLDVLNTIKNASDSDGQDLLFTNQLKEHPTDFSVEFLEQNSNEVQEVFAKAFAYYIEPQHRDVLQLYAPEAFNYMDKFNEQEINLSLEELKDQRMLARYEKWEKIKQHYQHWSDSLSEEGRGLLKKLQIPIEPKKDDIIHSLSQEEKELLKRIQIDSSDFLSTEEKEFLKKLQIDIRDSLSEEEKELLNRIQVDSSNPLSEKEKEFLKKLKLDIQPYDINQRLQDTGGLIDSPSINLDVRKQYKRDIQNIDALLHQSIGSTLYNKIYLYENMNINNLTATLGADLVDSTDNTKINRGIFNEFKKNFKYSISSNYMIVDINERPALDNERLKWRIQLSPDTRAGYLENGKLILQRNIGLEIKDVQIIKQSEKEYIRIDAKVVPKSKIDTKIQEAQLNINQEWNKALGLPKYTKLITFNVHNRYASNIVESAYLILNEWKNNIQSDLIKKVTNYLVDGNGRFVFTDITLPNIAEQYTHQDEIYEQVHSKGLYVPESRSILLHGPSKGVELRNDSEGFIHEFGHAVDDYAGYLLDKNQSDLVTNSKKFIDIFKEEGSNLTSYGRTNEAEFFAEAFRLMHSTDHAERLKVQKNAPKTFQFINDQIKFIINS
Turning to `CCn1c(CNC(=O)c2cc(OC)c(OC)c(OC)c2)cc2cc(C)ccc21`, the inhibition is -7.8%. For `O=S(=O)(c1cccc(S(=O)(=O)N2CCC(n3nnc4ccccc43)CC2)c1)N1CCCCC1`, the inhibition is 4.7%. The figure for `NS(=O)(=O)c1ccc(CCNC(=O)c2ccc(Cl)c(S(=O)(=O)N3CCCCCC3)c2)cc1` is -0.9%; for `CCCCC(CC)CNC(=O)C(=O)C1C(=O)Nc2ccccc21` (stereo not given) it is -2.2%; for `CN(C(=O)c1cccc(NC(=O)Cc2cccc([N+](=O)[O-])c2)c1)C1CCCCC1` it is 2.5%. The figure for `O=C(COC(=O)CNC(=O)C1CCCCC1)Nc1cccc(F)c1` is -8.5%; for `Cc1cc(S(=O)(=O)NC2CCCC2)ccc1-n1cnnn1` it is 35.6% (active). Regarding `NNc1nc2c(Cl)cccc2s1`, the inhibition is -1.6%.

Turning to `CCc1ccccc1NC(=S)Nc1cc(OC)c(NC(=O)C(C)C)cc1OC`, the inhibition is 5.6%. With `Cc1cccc(C)c1NC(=O)CNC(=O)c1ccc(N2CCOCC2)c([N+](=O)[O-])c1`, the inhibition is -3%. The figure for `Cc1ccc2c(c1)C(O)(CC(=O)c1cccnc1)C(=O)N2` (stereo not given) is -1.9%; for `COc1cc(C(=O)NCc2ccc3c(c2)cc(C)n3C)cc(OC)c1OC` it is 34.6% (active); for `COc1ccc(N2CCN(C(=O)c3ccccc3NC(=O)C3=C(C)OCCS3)CC2)cc1` it is 1.2%. Next, `CC1=NNC(=O)C1CCC(=O)N/N=C\c1ccc(Cl)c(Cl)c1` (stereo not given): -7.6%; `CC1(C(=O)NS(=O)(=O)Cc2cccc(Cl)c2)CCN1C(=O)Cc1ccc(Cl)cc1Cl` (stereo not given): -5.7%. Next, `O=C(C[n+]1cc(Br)cc2ccccc21)c1ccc(F)cc1`: 36.5% (active). On to `CCC1CCc2c(sc(NC(C)=O)c2C#N)C1` (stereo not given), for which the inhibition was 2.5%.

For `Brc1ccc2ncnc(NCc3cccnc3)c2c1`, the inhibition was 42.4% (active). The figure for `CCOC(=O)N1CCN(C(=O)c2ccc3c(=O)n(CCc4ccc(OC)c(OC)c4)c(=O)[nH]c3c2)CC1` is -2.6%.

Regarding `COc1ccc(N(CCC#N)S(=O)(=O)c2ccc(Cl)cc2)cc1`, the inhibition was -0.4%. The figure for `C=CC[C@H](CC(=O)OC(C)(C)C)C(=O)OC[C@H]1CCCN1C(=O)[C@H](CC=C)CC(=O)N(CCO)Cc1ccccc1` is 1.8%. With `O=C(CCNC(=O)c1ccc([N+](=O)[O-])cc1)Nc1ccccc1N1CCOCC1`, the inhibition was 3.7%. With `CCOC(=O)[C@H]1[C@H]2COc3ccc(C)cc3[C@@H]2N2C(=O)CN(Cc3ccc(F)cc3)C(=O)[C@@]12C`, the inhibition is -3.6%. Next, `COc1ccc(Br)cc1CNCCc1cccc(Cl)c1`: 43.6% (active). Next, `Cc1c(Cl)c([N+](=O)[O-])nn1CC(=O)NCC1CCCO1` (stereo not given): -2.9%; `COc1cc(Cl)ccc1OCc1cc(C(=O)N2CC[C@@H]3CCCC[C@H]3C2)no1`: 0.9%. Next, `CCOc1cc(/C=C(/C#N)c2ccc(Cl)cc2)cc(Cl)c1OCC(=O)O`: 2.5%; `CCN(Cc1ccccc1)C(=O)CCS(=O)(=O)c1ccc2c(c1)oc(=O)n2C`: 0.5%.

For the molecule `COc1cc(/C=C2\SC(=O)NC2=O)ccc1OCc1ccc(Cl)nc1`, the inhibition is 0.2%.

`O=C(COc1ccc(S(=O)(=O)N2CCCC2)cc1[N+](=O)[O-])N1CCCCC1`: the inhibition was -2.5%. With `Cc1cc2nc(SCCN3CCOCC3)[nH]c2cc1C`, the inhibition was 7.8%.

As for `NC1=NC(=O)S/C1=C\c1ccc(O)cc1`, the inhibition was -0.1%. Next, `O=C1N[C@@H](Cc2ccccc2)C(=O)N2[C@@H]3N(S(=O)(=O)c4ccc(F)cc4)c4ccccc4[C@]3(Br)C[C@@H]12`: -0.7%; `CC1(c2ccc(Cl)cc2)NC(=O)N(CC(=O)c2ccc3c(c2)OCO3)C1=O` (stereo not given): -2.8%. The figure for `CCCCN1CC(COc2ccccc2)Oc2cccc(F)c2S1(=O)=O` (stereo not given) is -2.2%; for `O=C(CN1CCN(c2ccccc2O)CC1)NC(=O)NCc1ccccc1` it is 50.8% (active). The figure for `CS(=O)(=O)N(CC(=O)N1CCOCC1)c1cccc(Cl)c1Cl` is -5.7%; for `CCCc1cc(=O)[nH]c(SCc2ccc(C#N)cc2)n1` it is 2.2%; for `CCC(CC)C(=O)Nc1cc(C(=O)OC)cc(C(=O)OC)c1` it is -1.3%. For `CCn1c(SCC(=O)Nc2ccc(C)cc2)nc2nc3c(cc2c1=O)CCCC3`, the inhibition was -5.9%. The figure for `COC(=O)CSc1ncnc2c1cnn2-c1ccc(C)cc1C` is -4.4%; for `O=C(O)C1CCCN(CCC=C(c2ccccc2)c2ccccc2)C1` (stereo not given) it is -6.7%; for `CCn1c(CSc2nncn2-c2ccc(OC)cc2)nc2cc(S(=O)(=O)N(C)C)ccc21` it is -15%.

As for `CC(O)CN(Cc1ccc(Cl)cc1)CC(C)O` (stereo not given), the inhibition was 0.1%. Next, `COc1ccc(C(=O)Nc2nc(-c3ccc(OC)cc3)c(-c3ccc([N+](=O)[O-])cc3)s2)cc1`: 30.1% (active); `O=C(O)c1ccc(N/N=C/c2ccc3ncccc3c2)cc1`: -1.5%. The figure for `COc1ccc(-c2[nH][nH]c(=O)c2NC(=O)c2ccc([N+](=O)[O-])cc2)cc1` is 6.4%; for `C#CCNC(=O)[C@H](Cc1ccc(C(=O)c2ccccc2)cc1)NC(=O)OC(C)(C)C` it is -1%.

Consider `O=C(c1ccc(Cl)cc1)N1N=C(c2ccccn2)CC1(O)C(F)(F)F` (stereo not given), for which the inhibition is -6.7%. The figure for `COc1cc(-c2nnc(Cn3cc(C(F)(F)F)ccc3=O)o2)cc(OC)c1OC` is 11.3%; for `CC(C)[C@@H](NC(=O)OC(C)(C)C)C(=O)NCC1CCC(C(=O)N[C@@H](Cc2ccccc2)C(=O)O)CC1` (stereo not given in full) it is 9%. Next, `Cc1ccc(OCC(=O)N2CCN(C(=O)c3cccnc3)CC2)cc1`: -7.8%; `Cc1ccc(C(=O)O)cc1-c1ccc(/C=C2\SC(=O)N(CC(=O)Nc3ccc4c(c3)OCO4)C2=O)o1`: -2.8%; `COCc1cc(=O)[nH]c(-c2ccc(C(F)(F)F)cc2)n1`: 13.9%. With `Cc1ccc(-n2ncc3c2CC(C)(C)CC3NC(=O)CCc2cnn(C)c2)cc1` (stereo not given), the inhibition was 3%. Next, `CC(C)C[C@@H]1Cc2[nH][nH]c(=O)c2[C@H](CCc2ccccc2)O1`: -14.1%. `COc1ccccc1NC(=S)N1CCC(NC(=O)C23CC4CC(CC(C4)C2)C3)CC1`: the inhibition was -7.9%.

For `COc1ccc(NC(=O)c2cn(CCC#N)nc2-c2ccc([N+](=O)[O-])cc2)cc1`, the inhibition is -4.4%. With `CN1CCc2nc(SC(C(=O)O)c3ccccc3)c(C#N)c(-c3cccs3)c2C1` (stereo not given), the inhibition is -13.7%.

In the case of `O=C(Nc1cccc(F)c1)[C@@H]1CCCN1`, the inhibition was 41.3% (active). `COC(=O)c1ccc(CSc2nc3cc(Cl)ccc3o2)cc1`: the inhibition is -2.5%. Next, `COc1ccc([C@H]2CC(=O)C[C@@H](CCn3cc(CC4CCCC4)nn3)O2)cc1`: -2.3%; `COC(c1ccccc1)c1nnc(CCC(=O)N2CCN(CCOc3ccccc3)CC2)o1` (stereo not given): 0.2%. For the molecule `CCOC(=O)C1CCN(Cc2coc3ccc(Cl)cc3c2=O)CC1`, the inhibition is 0.9%. With `CCCCC(NS(=O)(=O)c1ccc(C)cc1)C(=O)Oc1ccc2c3c(c(=O)oc2c1)CCC3` (stereo not given), the inhibition was -6.2%. For the molecule `CCc1ccccc1NC(=O)CSc1nnc(CCNC(=O)OC(C)(C)C)o1`, the inhibition was -3.1%. Next, `COc1ccccc1OCCC(=O)OCC(=O)NCc1ccccc1`: -1.1%; `Cc1ccc(NS(=O)(=O)c2ccc(-c3coc(C)n3)cc2)c(C)c1`: -2%. With `CCc1ccc(NC(=O)CS(=O)CC(=O)NCCCc2ccccc2)cc1` (stereo not given), the inhibition was -1.4%. The figure for `COc1ccc2[nH]c(=O)c(C3c4cc(OC)c(OC)cc4CCN3C(=O)c3ccco3)cc2c1` (stereo not given) is -1.5%.

Take `CCOC(=O)C1CCCN(S(=O)(=O)c2ccc(-n3cnnn3)c(C)c2)C1` (stereo not given): the inhibition was 2.9%. The figure for `CCN(CC)C(=O)C1=C(C)N(Cc2ccc(OC)cc2)C(=O)C(CC(=O)NCCCCc2ccccc2)C1` (stereo not given) is -3.9%. The figure for `COc1ccc(CN2CC(C(=O)NCCN3CCN(c4ccccc4F)CC3)CC2=O)cc1` (stereo not given) is -1.5%; for `COc1c(C(=O)N2CCCC2)ccc2ccccc12` it is 2.3%. Next, `COc1ccc(CCNC(=O)CN(c2ccccc2)S(C)(=O)=O)cc1`: 3.6%; `COCc1cc(=O)[nH]c(SC)n1`: 45% (active); `Cn1cc(CCC(=O)N2CCCC(C(=O)c3ccc(C(C)(C)C)cc3)C2)cn1` (stereo not given): -0.9%. Consider `CCCCC(CC)CNCc1cccn1CCN1CCOCC1` (stereo not given), for which the inhibition is 9%. The figure for `CC(=NNC(=S)N1CCCCCC1)c1ccccn1` is 50% (active); for `N#CC(Cc1cc2ccccc2n1S(=O)(=O)c1ccccc1)OCc1ccccc1` (stereo not given) it is -10.4%.

With `CCOCC(=O)NCc1ccc2c(c1)cc(C)n2C`, the inhibition is -2.3%. With `O=C(NC1CCCC1)C(c1ccco1)N(C(=O)c1ccco1)c1ccc(F)cc1` (stereo not given), the inhibition is -0.3%. Next, `CCC(=O)N1Cc2cc(C(=O)NCc3cccc(F)c3)nc(-c3cccc(C4=CCCC4)c3)c2[C@H]1CCO`: -8.3%; `COCCNc1ncnc2c1nc1n2CCCC1`: 0.3%; `CN(Cc1cn(Cc2ccc(C(F)(F)F)cc2)nn1)C1CN(Cc2cn(Cc3ccc(C(F)(F)F)cc3)nn2)S(=O)(=O)C1` (stereo not given): -0.1%. The figure for `COC(=O)C1(C(=O)OC)C/C=C\CN(S(=O)(=O)c2ccccc2[N+](=O)[O-])CCC1` is -1.4%. As to `Cc1cc(C)cc(OCc2nnc(SCC(=O)OC3CCCCC3)o2)c1`, the inhibition was -14.4%. The figure for `COc1ccc(CC(=O)NC(C)c2ccc(Cl)c(Cl)c2)cc1S(=O)(=O)N1CCOCC1` (stereo not given) is 1.2%. On to `Clc1ccc(Cn2ncc3c(NCc4cccnc4)ncnc32)cc1`, for which the inhibition is -6.4%. On to `CNC(=O)c1c(NC(NC(=O)c2ccco2)C(=O)c2ccc(Cl)cc2)sc2c1CCCC2` (stereo not given), for which the inhibition was -4.6%.

By inhibition is commonly meant the change of the read-out against control, counted positive when it falls.
